High-throughput results: PubChem BioAssay, National Center for Advancing Translational Sciences (NCATS)
The list is not random: actives were taken first. Their share in the collection is about 7.7%.
TbPYK inhibitor = blocks Trypanosoma brucei pyruvate kinase. TbPYK enzyme, Kinase-Glo Plus ATP luminescence, 45 min. Potency, µM (doses to about 76.8 µM), without a hit: at the top dose activity, negative = inhibition, hits mostly inhibitors. Q57TT1. AID 624173. 0.12% of 410,000 active; further: potency means the concentration at half of the fitted maximal effect; nearly all actives have a fitted effect of over 50% in size
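Screened from lowest to highest concentration, compounds were pinned into TbPYK/substrate mixtures, and ADP (130 uM final) was added. Plates sat at room temperature for 45 min prior to Kinase-Glo Plus detection by luminescence.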
RE007 growth inh = less growth of the S. pombe RE007 Vpr strain; 0.21% of 360,000 active; Potency, µM (top dose mostly 92.2 µM), for inactives: at the highest dose activity change, negative = less growth, hits mostly inhibitors; S. pombe RE007 Vpr strain, BacTiter-Glo ATP luminescence, 24 h; AID 651644; active means well fitted falling curve with a large enough effect; inconclusive means small, poorly fitted or top-dose-only effect; inactive means no such curve, though single readings can be large or run the other way; further: potency means the concentration at half of the fitted maximal effect; nearly all actives have a fitted effect of over 50% in size
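Fission yeast RE007 carrying one integrated HIV-1 vpr copy, seeded at OD 0.01 in PMG+AL medium with 23 nL pinned compound. Grown 24 h at 30 degrees; viability read by BacTiter-Glo luminescence after 5 min.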
Sm TGR inh = S. mansoni TGR enzyme inhibition. purified TGR, DTNB reduction, TNB absorbance 405 nm. Potency, µM (doses to about 114 µM), for inactives: at the highest dose activity change, negative = inhibition, usual class: inhibitors. 3% of 360,000 active; further: potency means the concentration at half of the fitted maximal effect; nearly all actives have a fitted effect of over 60% in size
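Kinetic colorimetric format: TGR-catalysed, NADPH-driven DTNB reduction monitored via TNB absorbance. Enzyme dispensed at 20 nM; compound exposure 15 min at room temperature before reaction start.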
FBPA Giardia inh = blocks Giardia fructose-bisphosphate aldolase activity; 0.71% of 290,000 active; A8B2U2; purified Giardia FBPA; AID 2451; Potency, µM (series often up to 59.6 µM), without a hit: at the highest dose activity, negative = inhibition, actives largely listed as inhibitors; further: potency means the concentration at half of the fitted maximal effect; nearly all actives have a fitted effect of over 55% in size
Target sequence (A8B2U2 whole entry, looked up): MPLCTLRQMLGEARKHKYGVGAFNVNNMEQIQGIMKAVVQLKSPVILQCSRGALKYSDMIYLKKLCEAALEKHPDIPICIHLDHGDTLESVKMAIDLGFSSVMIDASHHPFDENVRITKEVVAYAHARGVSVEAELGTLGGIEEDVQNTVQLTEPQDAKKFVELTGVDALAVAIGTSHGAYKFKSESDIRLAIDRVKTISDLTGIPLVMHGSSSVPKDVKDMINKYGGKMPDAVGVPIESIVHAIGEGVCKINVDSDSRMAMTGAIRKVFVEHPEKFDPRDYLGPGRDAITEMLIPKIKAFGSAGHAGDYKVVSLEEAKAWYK
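Giardia FBPA (40 nM reagent) was preincubated 10 min at RT with compound (up to 57.5 uM final), then substrate plus GAPDH/TPI/NAD/arsenate coupling system with diaphorase/resazurin was added; resorufin fluorescence (525/598 nm) was read after 20 min.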
HCMV inh = inhibitors of human cytomegalovirus. AID 1259415. 4.5% of 410,000 active. activity change, negative = inhibition, % at 57.5 µM. HFF cells, HCMV-luciferase reporter, 72 h; stronger effect = lower value; in the data active means activity change below about -60%; inconclusive means no clear call, values can overlap the other calls; inactive means above about -39%
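Luciferase read-out from HCMV-luciferase-infected HFFs (MOI 1 PFU/cell) 72 h post infection at 37C; compounds added after 16 h cell attachment; activity normalized between buffer-only basal and Salinomycin (10uM) inhibitor controls.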
FMDV inh = foot and mouth disease virus antiviral activity. 1.2% of 410,000 active. Potency, µM (doses to about 57.9 µM), for the others: top-dose activity change, negative = inhibition, actives largely listed as inhibitors. FMDV antiviral cell-based qHTS. AID 1159524; calls by dose curve; tested in HEK293T cells; further: read-out not given here; potency means the concentration at half of the fitted maximal effect; nearly all actives have a fitted effect of over 45% in size
Numbers without * were called inactive; ? = inconclusive; / = no result given; [ ] = dose if it differs, or a comment. Unless noted, the call rests on the fitted dose curve; in most records, active means well fitted curve in the direction sought with a large enough effect; inconclusive means small, poorly fitted or top-dose-only effect, or another doubt; inactive means no such curve, though single readings can be large; an effect the other way counts as inactive or inconclusive. On the % scale 0 is the no-effect control and ±100 the full control effect.

SMILES	TbPYK inhibitor	RE007 growth inh	Sm TGR inh	FBPA Giardia inh	HCMV inh	FMDV inh
COc1ccc(CN(C(=O)c2nsc(Cl)c2Cl)C(C(=O)NC2CCCC2)c2ccc(C)cc2)cc1 (stereo not given)	3%	10%	-6%	-4%	?	13%
CC[N+](C)(CC)CC(=O)Nc1c(C)cccc1C	/	/	/	11%	/	-22%
Nc1nc2c(ncn2[C@@H]2O[C@H](C(=O)N[C@H](Cc3ccccc3)C(=O)NCCCc3ccccc3)[C@@H](O)[C@H]2O)c(=O)[nH]1	/	/	/	/	24	/
O=S(=O)(c1ccc(Cl)c(NC(=S)Nc2ccccc2N2CCOCC2)c1)N1CCOCC1	-4%	21%	35µM*	-22%	-16	-23%
COC(=O)NC(c1cccc(F)c1)C(C(C)=O)C(=O)OC (stereo not given)	/	/	/	5%[12.9 µM]	/	/
COc1cc2c(cc1OC)C(C)N(C(=O)Nc1ccc(F)cc1)CC2 (stereo not given)	4%	18%	-8%	10%	-102*	-15%
CCOc1ccc(CCNC(=O)c2ccc3c(c2)NC(=O)C2CCCN32)cc1OCC (stereo not given)	/	/	50µM*	-7%	/	/
COc1ccc(CNC(=O)c2cccc(N3CCCS3(=O)=O)c2)cc1OC	4%	/	4%	/	-85*	?
COC(=O)c1scc(-c2ccc(C)cc2)c1S(=O)(=O)Nc1cc(C)ccc1OC	3%	/	8%	/	28	12%
CCCCOc1ccc(Cn2c(=O)sc3ccccc32)cc1	2%	/	15%	/	3	-2%
CC1(C)CCC[C@@](C)([C@H]2CC[C@]3(C)[C@@H]2[C@H](O)C[C@@H]2[C@@]4(C)CC[C@H](O)C(C)(C)[C@@H]4CC[C@]23C)O1	/	/	/	-2%	/	/
CCCCN(C)CC(O)Cn1cc(/C=C/C(=O)c2ccc(OC)c(OC)c2)c2ccccc21 (stereo not given)	-1%	/	-3%	/	-108*	-4%
Cc1c(C(=O)NCc2cccnc2)oc2ccc(S(=O)(=O)N3CCCCC3)cc12	-7%	7%	-11%	11%	-83*	?
CCc1ccccc1NC(=O)C(=O)NCC(c1cccnc1)N1CCN(c2ccccc2F)CC1 (stereo not given)	-3%	/	-4%	/	-8	40µM*
O=C(NCCSCc1ccco1)Nc1ccccc1	-3%	-1%	35µM*	0%	29	94%
COc1ccc(NC(=O)/C(C#N)=C/c2c(C)nn(-c3ccc(F)cc3)c2Cl)cc1OC	3%	-14%	1%	-11%	-15	22µM*
Cc1c(C(=O)Nc2ccc(F)cc2)oc2ccc(S(=O)(=O)N3CCCCCC3)cc12	-7%	/	-3%	/	-31	28µM*
COc1cccc(C(=O)NCCS(=O)(=O)NCc2ccco2)c1	0%	63%	?	/	-68*	8%
COc1ccc(C2C3=C(Nc4ncnn42)c2ccccc2CCC3)cc1 (stereo not given)	2%	6%	-10%	1%	68	/
COc1cc(=O)n2c(c1C(=O)N(C)Cc1nonc1C)CCN(Cc1ccc(F)cc1)CC2	/	/	/	/	/	-9%
COc1ccc(CCNS(=O)(=O)c2ccc(N3CCCCS3(=O)=O)cc2)cc1	0%	/	0%	/	-25	18%
O=C(c1cc(-c2ccco2)on1)N1CCN(C(c2ccccc2)c2ccccc2)CC1	-7%	-2%	-19%	1%	-104*	?
O=C(NCCCc1ccccc1)c1nn(-c2ccccc2F)nc1CO	5%	/	2%	/	-61*	?
C=C[C@H]1CCC=C2C(=O)CCC[C@@H]21	/	/	/	-2%	/	/
CCN(CC)CCn1c(=N)n(CC(=O)c2ccc(C)cc2)c2ccccc21	2%	-4%	-28%	-3%	140	6%
SMILES	TbPYK inhibitor	RE007 growth inh	Sm TGR inh	FBPA Giardia inh	HCMV inh	FMDV inh
O=C(CC1C(=O)NCCN1Cc1cccc(C(F)(F)F)c1)NC1CCCCCC1 (stereo not given)	-6%	3%	22µM*	/	/	-13%
Cc1cc2cc(CCNC(=O)c3cccs3)c(=O)[nH]c2cc1C	-1%	10%	-16%	4%	-99*	5%
Cc1ccccc1CN1CCNC(=O)C1CC(=O)NC1CCCCCCC1 (stereo not given)	4%	-13%	?	7%	28	31%
COc1cccc2c1cc1c(=O)n(CC(=O)N3CCN(c4cccc(C(F)(F)F)c4)CC3)nc(C)n12	1%	/	0%	/	13	-7%
COc1ccc(Cl)cc1NC(=O)CSc1nc2c(oc3ccccc32)c(=O)n1Cc1ccco1	-4%	/	7%	/	15	2%
O=C(Cc1ccccn1)N1CC(=O)N2[C@H](CO)[C@@H](c3ccc(Br)cc3)[C@H]2C1	/	/	/	/	-101*	/
CC(C)(C)CN1CCNC(=O)C1CC(=O)N1CCOc2ccccc2C1 (stereo not given)	-5%	2%	40µM*	?	?	-9%
CCc1ccc2oc(C(=O)N(Cc3ccc(N(C)C)cc3)Cc3ccco3)c(C)c2c1	-2%	/	3%	/	1	0%
O=C(Nc1ccc(S(=O)(=O)C(F)F)cc1)c1cccc(S(=O)(=O)N2CCOCC2)c1	2%	24%	6%	-5%	-18	18µM*
COCCNC(=O)c1ccc2c(c1)N(Cc1ccc(C(F)(F)F)cc1)C(=O)c1ccccc1S2	2%	/	2%	/	-25	?
Cc1ccc(NC(=O)Cn2nc(-c3ccccc3)nc(Cc3ccc(Cl)cc3)c2=O)cc1	-3%	/	7%	/	-20	-9%
COc1ccc(Cc2n[nH]c(=S)o2)cc1	-25%	-17%	35µM*	-27%	-25	2%
COc1ccc(/C=C/C(=O)Nc2ccc3nc4c(c(Nc5ccccc5OC)c3c2)CCCC4)cc1	-18%	/	-1%	/	-102*	0%
Cc1cccc(C)c1N=Nc1c(C)cc(O)cc1C	-5%	25µM*	-5%	3%	?	-10%
CC(C)c1c(C(=O)NCC2(N3CCOCC3)CCCC2)cnn1-c1nccc(-c2cccs2)n1	/	/	/	/	/	8%
Cc1ccc(OCC(=O)Nc2ccc3c(c2)nc(CCN2CCC(C)CC2)n3C)cc1	-19%	-15%	0%	-7%	-70*	-11%
COC(=O)C(O)(c1ccccc1)C(Nc1ccc(OC)cc1)c1ccc(Cl)cc1 (stereo not given)	/	/	/	/	-3	/
COc1ccc(Nc2ccncc2[N+](=O)[O-])cc1	5%	-15%	0%	9%	-71*	-14%
Cc1cc(C)cc(S(=O)(=O)c2cnc3ccccc3n2)c1	-22%	-17%	?	5%	-14	?
CCOC(=O)c1c(C)oc2nc(C)nc(NCCc3ccc(SC)cc3)c12	-2%	/	13%	/	-3	?
COc1ccc(C(=O)N/N=C(\c2ccccc2)c2ccccn2)cc1	-4%	/	-9%	-14%	-99*	-33%
O=C(CCCCl)Nc1c2c(nn1-c1ccccc1)CSC2	-13%	9%	-1%	-8%	-6	29%
Cc1ccc(NC(=O)C2CCCN2S(=O)(=O)c2ccc3nc(-c4ccccc4)[nH]c3c2)cc1F (stereo not given)	6%	/	-1%	/	-84*	?
